Source: PubChem BioAssay AID485313 (National Center for Advancing Translational Sciences (NCATS), 2010)
About 7,600 (2.4%) of roughly 320,000 compounds were called active. Roughly 3% stayed inconclusive and do not appear here. The call rests on the fitted dose curve; in most records, active means well fitted activation curve with a large enough effect; inconclusive means small, poorly fitted or top-dose-only effect; inactive means no such curve, though single readings can be large or run the other way. The entries come from a sample that favours actives as a whole.

Experiment: qHTS Assay for NPC1 Promoter Activators; further: nearly all actives have a fitted effect of over 60% in size;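 on activation: reporter is driven by a mutant NPC1 promoter; % of control where 0% means no effect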
Conditions: Huh7 NPC1 promoter luciferase reporter, 24 h; series mostly up to 9.22 µM; activation: at the top concentration
Summary of the method: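 Readout is luciferase luminescence, reflecting NPC1 promoter activation in stably transfected Huh7 cells after 24 h compound exposure at 37 °C in reduced-serum medium with 10% FBS.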
Potency means the concentration at half of the fitted maximal effect.

activation, inactive:
CC1CCc2sc(C(=O)NCC(c3ccco3)N3CCCCC3)cc2C1 (centres undefined) -1.49%
COc1ccc(CNc2nccs2)cc1 21.7%
Cc1nc2ccc(NC(=O)C3CCCCC3)cc2s1 19.3%
Cc1cc(N2CCOCC2)nc(-c2ccc(Br)cc2)n1 1.79%
CC(=O)Oc1cccc(C(=O)Nc2ccccc2NC(=O)c2cccc(OC(C)=O)c2)c1 -1.5%
Cc1ccc(-c2cn(S(=O)(=O)c3cccc([N+](=O)[O-])c3)nc2N)cc1 -1.34%
CCOc1ccc2oc(C(=O)N(CC)CC(=O)Nc3ccc(NC(C)=O)cc3)c(C)c2c1 5.68%
COCC1CCCN(Cc2nc(-c3ccc4c(c3)OCO4)no2)C1 (centres undefined) 12.7%
Cc1ccc(C)c(OCC(=O)NNC(=O)C2CCC2)c1 -0.23%
COc1ccc(CCNC(=O)COC(=O)C2CC2C)cc1 (centres undefined) -0.82%
COc1ccc(-c2noc(CN(C)S(=O)(=O)c3ccc(C)cc3)n2)cc1 16.4%
O=C(Nc1cccc(NC(=O)c2ccco2)c1)c1cnccn1 2.89%
COc1ccc(Cl)cc1NC(=O)CN(C)C(=O)c1cc(-c2cccs2)nn1-c1ccccc1 0.628%
CN(Cc1cccnc1)C(=O)c1cc(COc2ccc3ncccc3c2)on1 -17.8%
CCN(CC)CCn1c2c(c(SCC(=O)Nc3nc4ccccc4s3)nc1=O)CCCC2 0.104%
O=C(OCC(=O)N1CCc2ccccc21)c1ccc([N+](=O)[O-])cc1 0.374%
CCn1c(SCC(=O)Nc2ccc3c(c2)OCCO3)nnc1C(C)C 3.74%
O=C(NCc1cccnc1)c1cccc(-c2cc3ccccc3oc2=O)c1 9.51%
O=C(CCNC(=O)c1ccc(Br)cc1)NCCCc1ccccc1 0.35%
COc1ccccc1C(=O)NC(=O)COC(=O)C1CC1 2.15%
COc1cc2ccccc2cc1C(=O)Nc1ccccc1C 27%
CC(=O)Oc1ccc(-c2cccc(C(=O)N3CCCCC3)c2)cc1 19%
Cc1ccc(-c2csc(NC3OC(=O)c4ccccc43)n2)cc1 (centres undefined) -12.3%
COc1cccc(NC(=O)COC(=O)/C=C/c2ccco2)c1 1.54%
Cc1cc(Cl)c2oc(C(=O)N(C)C(C)c3ccccn3)c(C)c2c1 (centres undefined) 21.6%
O=C(NCCSc1ncc(-c2ccccc2)[nH]1)c1ccco1 15.1%
CC(=O)c1sc(NC(=O)C2=NN(c3ccccc3)C(=O)CC2)nc1C -2.55%
O=C(Nc1cccc(NC(=O)c2cccc(F)c2)c1)c1ccccc1 -0.197%
COc1ccccc1Nc1nnc(SC(C)C(=O)NC2CC2)s1 (centres undefined) -1.22%
CC(=O)c1c(C)[nH]c(C(=O)OCC(=O)Nc2c(C)cccc2C)c1C -10.2%
COc1cccc(C2=CC(=O)C[C@H](c3ccc(OC)c(OC)c3)C2)c1 0.572%
CCN(CC(=O)Nc1c(F)cccc1F)C(=O)c1ccc(-c2ccc(C(C)=O)cc2)o1 -3.93%
Cc1nnc(NC(=O)c2ccc3nccnc3c2)s1 10.6%
CS(=O)(=O)c1ccc2nc(NC(=O)C3CCCCC3)sc2c1 10.5%
O=C(Nc1ccccc1Cl)O/N=C(/c1ccccc1)c1ccccn1 1.22%
COc1ccc(C2COC(=O)C2=N)c(NC(=O)c2ccccc2)c1 (centres undefined) -2.74%
CC(C)CNS(=O)(=O)c1ccc(C(=O)Nc2ccc3c(c2)OCO3)cc1 -9.44%
Cc1ccc(C(=O)OCC(=O)NCc2cc(C)c(O)c(C)c2)cc1S(=O)(=O)N1CCCCC1 0.848%
O=C(CSc1nnc(Nc2ccccc2F)s1)NC1CCCC1 4.95%
CCOC(=O)c1cn(CC(=O)Nc2ccc(C(C)C)cc2)nn1 1.15%
O=C(NCc1ccccc1CN1CCCC1)c1cccc(S(=O)(=O)Nc2ccc(F)cc2)c1 -2.83%
CC(Oc1ccc(Br)cc1)C(=O)NC1CCCCCC1 (centres undefined) 17.9%
Cc1nn(Cc2ccccc2)c(C)c1C(=O)NCCCN1CCCC1=O -7.25%
O=C(Nc1ccccc1N1CCN(c2ccccc2)CC1)c1cccc(F)c1 -1.86%
O=C(CCc1ccccc1)Nc1cccc(-c2nnc(-c3ccco3)o2)c1 15.9%
CC1(C)CN(c2ccc(-c3ccnc4ncnn34)cc2)C1=O 10.3%
CC(=O)c1ccc(N2CCN(C(=O)c3ccc(Cl)c(S(=O)(=O)NC4CC4)c3)CC2)c(F)c1 -2.68%
CN(Cc1cnccn1)C(=O)c1cc(COc2cccc(C(F)(F)F)c2)on1 20.7%
CCN(C(=O)CSc1ncnc2sccc12)c1c(N)n(Cc2ccccc2)c(=O)[nH]c1=O -2.5%
COc1ccc(-c2c(-c3cc(OC)cc(OC)c3)n(C)c3ccc(-c4ccn[nH]4)cc23)cc1 -5.11%
O=C(COC(=O)c1ccccc1Br)Nc1nnc(-c2ccccc2)o1 -2.45%
COc1ccc(-c2noc(CSc3ccc(C)cc3)n2)cc1 -2.46%
COc1ccc(-c2cc(C3CCN(c4ncccc4[N+](=O)[O-])CC3)[nH]n2)cc1 1.28%
O=C(Nc1ccc2c(c1)OCCO2)c1ccoc1 29.1%
Cc1cc(C(=O)OCC(=O)Nc2ccccc2Cl)c(C)o1 -3.16%
Cc1cc(C)cc(NS(=O)(=O)c2ccc(F)cc2)c1 1.42%
CCc1nc(Nc2ccc(NC(C)=O)cc2)c2oc3ccccc3c2n1 4.77%
Oc1ccc(N=Cc2sc3ccccc3c2Cl)cc1 -3.13%
Cn1c(SCC(=O)Nc2nccs2)nnc1-c1cccnc1 -0.463%
COc1ccc(/C(C)=N/NC(=O)c2ccc3nc[nH]c3c2)cc1 -2.23%
Cc1cccc(NS(=O)(=O)c2cccc(C(=O)NNC(=O)c3ccccc3O)c2)c1 0.589%
Cc1ccc(-n2nc(C)c(C(=O)O)c2-n2cccc2)cc1 -2.14%
COC(=O)CSc1nnc(-c2cccnc2)o1 -4.03%
Cc1occc1-c1nnc(SCC(=O)NC2CCCCC2)o1 -1.6%
CN(C(=O)CN1C(=O)/C(=C/c2ccc(Cl)cc2)SC1=S)C1CCS(=O)(=O)C1 (centres undefined) -6.81%
CCOC(=O)C1=C(c2ccccc2)O/C(=C(/C(=O)OC)C(F)(F)F)S1 10.5%
Cc1cccc(C)c1OC(=O)CSc1nnc(-c2ccccc2)o1 -0.799%
COc1ccc(/C=N/NC(=O)Nc2ccc3nsnc3c2)c(OC)c1 -0.0419%
O=C(Cn1c(-c2ccc(Cl)cc2)noc1=O)N1CCN(c2ccccc2F)CC1 -2.91%
CCN(c1cccc(C)c1)S(=O)(=O)c1ccc(-c2coc(C)n2)cc1 -3.28%
CCOC(=O)N1CCC(NC(=O)c2cnn3ccccc23)CC1 -0.0909%
Cc1nc2ccc(NC(=O)C(F)(F)F)cc2o1 0.865%
O=S(=O)(c1ccc(Br)cc1)n1ccc2ccccc21 0.578%
C[C@@H](NC(=O)c1nc[nH]c1C(=O)N1CCN(C(=O)OC(C)(C)C)CC1)c1ccccc1 -3.87%
CC(C)n1c(COc2ccccc2)nc2ccccc21 5.01%
O=C(Nc1cccc(Cl)c1)Nc1nnc(-c2ccccc2)o1 -0.287%
O=S(=O)(NC1CCN(S(=O)(=O)c2ccc3c(c2)OCCO3)CC1)c1c(F)cccc1F -2.67%
CCC(=O)c1ccc(OCC(=O)OCC(=O)N2CCc3ccccc3C2)cc1 0.793%
O=C(COC(=O)c1ccc2ncsc2c1)Nc1ccc(Cl)cc1 1.42% [at 1.84 µM]
CCc1ccccc1NC(=O)CN(C)C(=O)c1cc(C2CC2)nn1-c1ccccc1 -0.178%
Cc1cc(C)cc(OCC(=O)OCC(=O)NC2CCCC2)c1 0.646%
O=C(CCc1nc(-c2ccccc2)no1)Nc1cccc(C(=O)NC2CC2)c1 -0.65%
CN(C(=O)CSc1nnc(-c2ccc3c(c2)OCO3)o1)C1CCS(=O)(=O)C1 (centres undefined) -0.69%
CSc1ccccc1OCc1cc(C(=O)N(C)CCc2c(C)n[nH]c2C)no1 -11.9%
Cc1cc(CO)nn1-c1ccc([N+](=O)[O-])cc1 -0.734%
CN(C(=O)COC(=O)c1cc(=O)[nH]c2ccccc12)C1CCCCC1 16.7%
Cc1ccc(/C=C/C(=O)OCC(=O)NCc2ccc(Cl)cc2)o1 -3.5%
COc1ccc(-c2noc(COc3ccc(Cl)c(C)c3)n2)cc1 -0.141%
O=C(/C=C\c1ccc2c(c1)OCO2)NC1(C(=O)Nc2ccc3c(c2)OCCO3)CCCCC1 0.617%

Potency, active:
CC(C)c1ccc(NC(=O)Cn2ncc3ccccc32)cc1 891 nM
O=C(CNC(=O)c1ccc(F)cc1)c1ccccc1 1410 nM
COc1ccc(C2Nc3ccccc3C(=O)N2c2ccc(Cl)cc2)cc1Cn1cc([N+](=O)[O-])cn1 (centres undefined) 3980 nM
Cc1cc(N/C=C\C(=O)c2ccc(Cl)c(Cl)c2)no1 2510 nM
O=C(Cc1nc2ccccc2[nH]c1=O)c1ccc(Cl)cc1 3160 nM
CC(C)Sc1ncnc2c1cnn2-c1ccccc1 3550 nM
CC(C)C(=O)Nc1ccc2c(c1)oc1ccccc12 3550 nM
COc1ccc(/C=N/Nc2nc3ccccc3o2)cc1OC 2000 nM
CC(C)c1ccc(C(=O)NCCCc2ccccc2)cc1 2820 nM
Nc1ccc(N=Nc2ccccc2Cl)c(N)n1 3160 nM
CCc1ccc(N(CC(=O)NCc2cccnc2)S(=O)(=O)c2ccccc2)cc1 2820 nM
O=[N+]([O-])c1ccc2nc(-c3ccccn3)[nH]c2c1 1580 nM
Cn1c(=NC(=O)c2cnccn2)sc2ccccc21 2000 nM
CC(C)c1ccc(NC(=S)NC2CC3C=CC2C3)cc1 (centres undefined) 3980 nM
CCN(CC)C(=O)c1sc2nc(-c3ccccc3)ccc2c1N 1580 nM
CCOc1ccc(OCc2cccc(C(=O)N(CC)CC)c2)cc1 251 nM
Nc1c(C(=O)Nc2ccc3c(c2)OCCO3)nnn1Cc1ccccc1 3160 nM
Cc1ccc(-n2c(C)cc(/C=C(\C#N)C(=O)NCC3CCCO3)c2C)cc1 (centres undefined) 3160 nM
CN(C)CCN=c1cc(-c2ccccc2)oc2ccc(Cl)cc12 2820 nM
Cc1cc(NC(=O)CSc2nc3c(cc2C#N)CCCCC3)no1 1410 nM
